Screen size: about 1,300 compounds; about 270 (21%) were called active. These entries were drawn from the full list. Results with a measured potency or affinity are listed apart. Values without a mark were called inactive. The rule behind the calls is not given here.
test: SK-MEL-5 parental cell viability loss, dose response, orthogonal assay for MITF inhibitor project, CellTiter-Glo, cherry-picked, set 3 (AID 493240); conditions: SK-MEL-5 viability, ATP luminescence (CellTiter-Glo), 24 h; series mostly up to 35 µM; activity change, negative = viability loss: at the top concentration

| Compound | activity change, negative = viability loss [%] |
| --- | --- |
| Cc1ccc(C2=NN(C(=O)CCl)C(c3cccs3)C2)o1 (configuration not stated) | -37.2 |
| Cc1ccc([N+](=O)[O-])cc1N1C(=O)CS/C1=N\NC(=O)c1cccnc1 | -3.24 |
| CC(=O)COc1ccc2cc(-c3ccccc3)c(=O)oc2c1 | -2.9 |
| O=[N+]([O-])c1ccccc1OCCOc1ccccc1[N+](=O)[O-] | -0.336 |
| CCOC(=O)C1(Cc2ccccc2)CCCN(CCCn2cccn2)C1 (configuration not stated) | 8.95 |
| CN(Cc1ccccc1)C1=CC(=[N+]2CCCCC2)CC(C)(C)C1 | -35.9 |
| O=C(NCCNc1ccccc1[N+](=O)[O-])c1cc(F)c(F)cc1Cl | -1.52 |
| N#CC(C#N)=C1C=CC=CN1/C(=C\c1ccco1)C(=O)c1ccc(Br)cc1 | -43 |
| CC(C)N1C(=O)S/C(=C\c2ccc(-c3ccc(Cl)c(C(=O)O)c3)o2)C1=O | -8.81 |
| Cc1cn(CCC(=O)Nc2ccccc2N2CCOCC2)c2ccccc12 | 2.75 |
| Fc1ccccc1-c1nc(-c2ccncc2)no1 | 0.869 |
| Clc1cccc(-c2nc(-c3ccccn3)no2)c1 | -33.1 |
| C/C(=N/NC(=O)C(O)(c1ccccc1)c1ccccc1)c1ccc([N+](=O)[O-])o1 | -18.4 |
| O=C(Nc1ccc2nc3n(c(=O)c2c1)CCCC3)c1cc([N+](=O)[O-])ccc1F | -36.5 |
| CCN(CC(=O)Nc1ccc2c(c1)OCCO2)C(=O)c1ccc([N+](=O)[O-])s1 | 0.045 |
| O=C(c1ccc([N+](=O)[O-])s1)N1CCN(c2ccccn2)CC1 | -4.49 |
| Cc1c(C#N)c(NC(=O)CCl)n(Cc2cccs2)c1C | -21.3 |
| O=C(/C=C/c1ccc2c(c1)OCO2)N1CCCCC1 | -8.83 |
| Cc1ccccc1NCc1nc2ccccc2n1C | -26.3 |

| Compound | activity change, negative = viability loss [%] |
| --- | --- |
| Cc1ccc(C(=O)N/C(=C\c2ccc(-c3ccccc3[N+](=O)[O-])o2)C(=O)NCCN(C)C)cc1 | -11 |
| O=C(NCC1CCCO1)c1cc(-c2ccc(Cl)cc2Cl)on1 (configuration not stated) | -0.7 |
| O=C(NC(=S)NCc1ccccc1)c1ccccc1 | -7.22 |
| CCOc1ccc2cc(C#N)c(SCC(=O)OC)nc2c1 | -0.011 |
| Cc1ccc2nc(-c3ccncc3)[nH]c2c1 | -7.63 |
| Cn1nnnc1Sc1ncnc2scc(-c3cccc(F)c3)c12 | -1.07 |
| CN(C)c1ccc(-n2cccc2/C=C/[N+](=O)[O-])cc1 | -40.2 |
| Cc1ccc(/C=c2/sc3n(c2=O)CCCN=3)o1 | -1.78 |
| Cc1ccc(C(=O)NC2=NCCS2)cc1Cl | -9.15 |
| Nc1nnc(/C=C/c2ccccc2Cl)s1 | 3.2 |
| COc1cc(CN2CCC(C(=O)NCCC(C)C)CC2)ccc1OCc1ccccc1 | -4.88 |
| CC1CCN(Cc2nc(-c3ccc(Cl)cc3)no2)CC1 | -6.13 |
| CCOC(=O)N1CCC(NC(=O)C2CCCN(Cc3nc(-c4cccc(C)c4)oc3C)C2)CC1 (configuration not stated) | -18.6 |
| CC(C)c1ccc(C(=O)Nc2cccnc2)cc1 | 3.56 |
| Cc1cccc(NC(=O)c2cnn(-c3ccccc3)c2C)c1C | -9.37 |
| CCOc1ccccc1NC(=O)C1C2CCC(O2)C1C(=O)O (configuration not stated) | 11.8 |
| N#Cc1c(NC(=O)CSc2ncn[nH]2)sc2c1CCCCC2 | -22.5 |
| COC(=O)c1ccc(COc2ccc(C)cc2[N+](=O)[O-])o1 | -9.13 |
| CCOC(=O)c1ccc(NC(=O)c2ccnn2C)cc1 | -12.7 |

| Compound | activity change, negative = viability loss [%] |
| --- | --- |
| Cc1ccc(NC(=O)c2ccc([N+](=O)[O-])o2)cc1S(=O)(=O)N1CCOCC1 | -28.5 |
| CCOC(=O)c1ccc(NC(=O)CC2SCCNC2=O)cc1 (configuration not stated) | -5.27 |
| O=C(Nc1ccccc1N1CCOCC1)c1ccc([N+](=O)[O-])s1 | -22.3 |
| O=C(Nc1ccc(N2CCOCC2)cc1)c1cnsn1 | -19.4 |
| Cc1ccc(NC(=O)c2ccc(OCC3CCCO3)cc2)c(C)c1 (configuration not stated) | 1.58 |
| Cc1ccc(NC(=O)c2cc(N3C(=O)C=CC3=O)ccc2N2CCOCC2)cc1Cl | -17.8 |
| CCCOc1ccc(C(=O)Nc2ccc3c(c2)OCCO3)cc1 | -8.17 |
| C=CCC(Nc1ccccc1)C12C=CC(O1)C(C(=O)OC)=C2C(=O)OC (configuration not stated) | -37.9 |
| Cc1ccc(N2C(=O)c3ccc(N)cc3C2=O)cc1C | -0.496 |
| S=c1[nH]nc(-c2ccco2)n1/N=C/C(Cl)=C/c1ccccc1 | -1.61 |
| CCCCC1C(=O)N(c2ccccc2)N(c2ccc(O)cc2)C1=O (configuration not stated) | -9.02 |
| CCOC(=O)CSc1nc2cc(OCC)ccc2cc1C#N | 6.5 |
| Brc1ccc(-c2cn3cccnc3n2)cc1 | 4.33 |
| O=C(NCc1ccco1)c1nc2c(nnn2Cc2ccccc2Cl)c(=O)[nH]1 | 9.37 |
| CC(NC(=O)c1ccc([N+](=O)[O-])o1)C12CC3CC(CC(C3)C1)C2 (configuration not stated) | -27.9 |
| C=C1C(=O)O[C@@H]2[C@H]1[C@@H](OC(=O)/C(C)=C/C)C/C(C)=C\C(=O)/C=C(\C)[C@@H]2O | -35.8 |
| CCN(CCO)c1ccc(N=Nc2cc(C)[nH]n2)cc1 | -2.53 |
| CN(C)c1ccc(/C=C2\SC(=O)N(CCc3nnc(N)s3)C2=O)cc1 | -5.85 |
| COc1ccc(-c2nc(-c3ccccc3OC)no2)cc1OC | 4.84 |
